The results in this text go back to ChEMBL document CHEMBL4513135, “CO-ADD screening of IQOG CSIS (Spain) compounds”.

For experiment [1], the system named is Klebsiella pneumoniae. To be noted: Concentration 32 ug.mL-1; ASSAY_TEST Inhibition of Bacterial Growth; detection method Absorption (OD600); MEDIA CAMHB; plate type 384well; NBS; CORNING #3640; time 18 hr.
Experiment [2] concerns Candida albicans. To be noted: 32 ug/mL.
Experiment [3] has as its system Cryptococcus neoformans. As to conditions: Concentration 32 ug.mL-1; ASSAY_TEST Inhibition of Fungal Growth; detection method Resazurin; Absorption (OD600-OD570); plate type 384well; NBS; CORNING #3640. (In general: The colour change of resazurin is a common sign of viable cells or microbes.)

Molecules are shown by their SMILES. Entries with a potency or affinity are not part of this list.

Regarding `Cc1[nH]c2ccc(OCc3ccccc3)cc2c1C(=O)NN`, the Inhibition (as a rule, the relative decrease from the control value, in per cent) in experiment [1] is 5.83%; in experiment [2] it was 1.23%; in experiment [3], -5.65%.
Taken in the same sequence, the figures for `O=C(Cc1c[nH]c2ccccc12)NNCc1ccccc1` were 1.88%, 0.22% and -1.3%.
Taken in the same sequence, the figures for `N#Cc1c(N)nc(N)c(C#N)c1-c1ccccc1` were 13.82%, 1.47% and -29.88%.
Taken in the same sequence, the figures for `COc1ccc(C=C2N=C(c3ccccc3)SC2=O)cc1` were 19.45%, 0.65% and -2.03%.
Consider `COc1ccc(-c2cc(-c3cc4ccc(F)cc4nc3Cl)cc(=O)[nH]2)cc1`, for which the figures for the Inhibition in experiment [1], in experiment [2] and in experiment [3] were -16.09%, 1.94% and -21.89%, respectively.
Taken in the same sequence, the figures for `Cc1ccc2nc(Cl)c(/C=N/N)cc2c1` were 10.01%, 15.7% and -3.85%.
Taken in the same sequence, the figures for `Cn1ccnc1C1c2ccc3cccnc3c2Oc2nc3c(c(N)c21)CCCCC3` (centres undefined) were 9.25%, 2.52% and -79.42%.
Taken in the same sequence, the figures for `CCOC(=O)c1c(C)nc2nc3c(c(N)c2c1-c1ccccc1OC)CCCCC3` were 0.86%, -0.21% and -93.54%.
Take `N#Cc1c(Cl)nc(Cl)c(C#N)c1-c1ccccc1`: the Inhibition in experiment [1] was 19.31%; in experiment [2] it was 34.6%; in experiment [3], -43.27%.
Taken in the same sequence, the figures for `O=C1C=C(Nc2ccccc2)C(=O)N1c1ccccc1` were 6.46%, -0.48% and -3.49%.
Taken in the same sequence, the figures for `Cl.N#Cc1c(Cl)nc(N)nc1NCCO` were 6.6%, 1.9% and 8.33%.
Taken in the same sequence, the figures for `Cn1cc(C=O)c2ccccc21` were 2.25%, 1.53% and -4.31%.
With `CCOC(=O)C1=C(C)OC(N)=C(C#N)C1c1ccco1` (centres undefined), the figures for the Inhibition in experiment [1], in experiment [2] and in experiment [3] were 6.85%, 1.71% and -29.39%, respectively.
